In PubChem BioAssay AID504332 (National Center for Advancing Translational Sciences (NCATS), 2011):
Values joined by “and” are separate entries in the source; they are usually repeats but may differ in a detail not shown here. Identical values can stand only once. The campaign covered roughly 350,000 compounds. About 31,000 (8.9%) were called active. A call without a number means that no potency is given here. About 15% were inconclusive and are not listed. This is one part of a sample in which actives are shown more often than they occur. Calls come from the whole dose curve; as a rule, active = well fitted inhibition curve with a large enough effect; inconclusive = small, poorly fitted or top-dose-only effect; inactive = no such curve, though single readings can be large or run the other way.

What follows are molecules tested against Histone-lysine N-methyltransferase EHMT2 (Homo sapiens) (UniProt Q96KQ7) (assay: qHTS Assay for Inhibitors of Histone Lysine Methyltransferase G9a). Conditions: G9a H3K9 monomethylation, AlphaScreen, 2 h; series mostly up to 102 µM.
From the text: Methylated lysines, on the N-terminal tails of histone proteins serve as epigenetic markers to recruit factors that can then modify local chromatin structure to lead to functional consequences. G9a and other members of the SUV39 family of the SET domain-containing superfamily of histone lysine methyltransferases (HMT) have been identified to specifically methylate Lys9 of histone H3 (H3K9). G9a catalyzes the mono- and di-methylation of H3K9 in mammalian euchromatic regions, where the resulting H3K9me2 is indicative of transcriptional repression. […] The inhibition of G9a will result in transcriptional activation and work synergistically with DNA methyltransferase and histone deacetylase inhibitors, to kill cancer cells. This qHTS assay for identification of G9a inhibitors is a chemiluminescence based AlphaScreen (PerkinElmer). Methylation of biotinylated-histone peptide is measured through specific antibody-based detection, in conjunction with streptavidin-coated donor and anti-IgG antibody-coated acceptor beads. The method is particularly well suited for detection of inhibitors acting by the desired histone peptide competitive mechanism and is applicable to testing other HMTs. Although AlphaScreen has significant advantages with its utility in a variety of epigenetic target assays, the primary screening data provided in this deposition should be used with caution due to the prevalence of screening artifacts. An AlphaScreen counterscreen is highly recommended to be run against any putative actives to eliminate non specific artifacts. Alternatively, one can use other AlphaScreen assays in PubChem to filter out promiscuous hits. Quinn et al. A chemiluminescence-based method for identification of histone lysine methyltransferase inhibitors. Mol Biosyst 6(5): 782-8. 2010. PMID: 20567762 [2] Baell,Holloway. New substructure filters for removal of pan assay interference compounds (PAINS) from screening libraries and for their exclusion in bioassays. J Med Chem. 53(7):2719-40. 2010. PMID: 20131845 NIH Molecular Libraries Probe Production Network [MLPCN] NIH Chemical Genomics Center [NCGC] Structural Genomics Consortium (SGC) NIH Grant: 5U54 MH084681-02
To each well of a 1,536w plate, 2ul of HMT enzyme (final 20nM) were added, using a nanoliter dispenser. The G9a- and GLP-inhibitor BIX-01294 (CID: 25150857) are used as an intraplate control, with a 16-point titration in duplicate. A Kalypsys pin-tool transferred 23nl of library compound solution in DMSO to each well. Following a 15 min incubation of enzyme with compounds at room temperature, 1ul mixture of b-H3K9 peptide substrate (final 500nM) and SAM cofactor (final 20uM) were added. Reactions were allowed to proceed at room temperature for 2 hours. Methylated b-H3K9 peptide product was detected with 0.5 ug/mL rabbit polyclonal anti-monomethyl histone H3K9 antibody (Abcam Inc., Cambridge, MA) and 20 ug/mL each streptavidin-coated donor and anti-rabbit IgG acceptor AlphaScreen beads. Antibody and beads were added in a 1ul dispense, for a final volume of 4ul, and plates were incubated, protected from the light, for 10 min at room temperature. Microplates were then read on an EnVision multilabel plate reader using the 1,536 plate HTS AlphaScreen aperture (excitation time 80 ms, measurement time 240 ms).
Note: nearly all actives have a fitted effect of over 75% in size.
Potency is the fitted concentration of half-maximal effect.

Sequence of Histone-lysine N-methyltransferase EHMT2 (Homo sapiens) (Q96KQ7 913-1193 limits assumed): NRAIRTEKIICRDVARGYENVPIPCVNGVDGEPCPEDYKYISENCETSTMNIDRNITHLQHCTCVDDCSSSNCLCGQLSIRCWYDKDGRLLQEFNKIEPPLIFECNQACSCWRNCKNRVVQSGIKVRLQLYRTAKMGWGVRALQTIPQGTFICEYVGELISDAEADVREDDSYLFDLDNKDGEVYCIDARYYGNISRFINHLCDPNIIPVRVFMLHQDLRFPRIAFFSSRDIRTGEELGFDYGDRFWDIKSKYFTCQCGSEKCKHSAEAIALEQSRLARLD

SMILES	activity, negative = inhibition	Potency
CN1CCN(c2cc(N3CCNCC3)ccc2[N+](=O)[O-])CC1	inactive	–
COc1ccc(-c2nc(CS(=O)CC(=O)N3CCC4(CC3)OCCO4)c(C)o2)cc1 (stereo not given)	-4.28% [at 12.7 µM] (inactive)	–
Cn1c(O)c(C=Nc2ccc3c(c2)CCC3)c(=O)n(C)c1=O	inactive	–
Cn1cc(C(=O)OCC(=O)N2CCCC2)c2ccccc21	17.1% [at 12.7 µM] (inactive)	–
O=Cc1cn(Cc2ccc(F)cc2Cl)c2ccccc12	inactive	–
COc1ccccc1-c1[se]c2ccccc2c1I	inactive	–
Cc1ccc(-n2c(O)c(C=NCC3CCCO3)c(=O)[nH]c2=O)c(C)c1 (stereo not given)	48.7% [at 12.7 µM] (inactive)	–
Cc1cc(C(=O)OCC(=O)Nc2c(F)cccc2F)c(C)n1C1CC1	inactive	–
CCN1C[C@]2(COC)C(O)C[C@H](OC)[C@@]34C5C[C@]6(O)C(OC)C(O)[C@](OC(C)=O)(C5C6OC(=O)c5ccccc5)C(C(OC)C23)C14 (stereo not given in full)	-10.7% [at 2.33 µM] (inactive)	–
CC(C)N(CC#CCC1(O)c2ccccc2-c2ccccc21)C(C)C	inactive	–
CCN1CCN(c2nc3c(c(=O)[nH]2)CCC3)CC1	inactive	–
CCOc1ccc(-c2cc(C)[n+](CCN(CC)CC)c(-c3ccc(OCC)cc3)c2)cc1	inactive	–
CC(=O)OC1C2CCC3C1(CC(O)[C@@]1(O)[C@@H](CC(O)C1(C)C)[C@]3(C)O)C[C@@]2(C)O (stereo not given in full)	-31.5% [at 2.33 µM] (inactive)	–
c1cncc(CNC2=NCCC2)c1	11.8% [at 59 µM] (inactive)	–
O=c1c2ccccc2nc(-c2ccco2)n1-c1ccc(Br)cn1	inactive	–
CC(=O)c1ccc(OC(NC(=O)Cc2ccccc2)C(Cl)(Cl)Cl)cc1 (stereo not given)	inactive	–
COc1ccc(NC(=O)N2CCC3(CC2)OCCO3)c(OC)c1	inactive	–
Cc1noc(C)c1CSc1nc2cc(S(=O)(=O)N3CCOCC3)ccc2o1	–	3.16 µM (active)
COC(=O)C1=C(c2ccc(Cl)c(C(F)(F)F)c2)C[C@@H]2CC[C@H]1N2C(=O)NC(C)C	11.8% [at 2.33 µM] (inactive)	–
CCN(N=Nc1nonc1OC)c1nonc1OC	inactive	–
CCOC(=O)c1c(N)n(CCN2CCOCC2)c2nc3ccccc3nc12	inactive	–
CCOP(=O)(OCC)C(O)c1ccc(OC)cc1OC (stereo not given)	inactive	–
COC(=O)C1=C(c2cccc(OCc3ccccc3)c2)C[C@@H]2CC[C@H]1N2C(=O)NNCc1ccccc1	2.91% [at 2.33 µM] (inactive)	–
CN(C)CCN(CC1CCCN(Cc2ccccc2F)C1)C(=O)Cc1ccc(F)c(F)c1 (stereo not given)	inactive	–

SMILES	activity, negative = inhibition	Potency
c1ccc2sc(N3CCNCC3)nc2c1	inactive	–
O=C(CCN1CCCCC1)NCC(=O)Nc1ccc(Br)cc1C(=O)c1ccccc1	inactive	–
Cc1ccc(C(C)C)c(OCC(=O)N2CCN(CC(=O)N3CCOCC3)CC2)c1	28.3% [at 12.7 µM] (inactive)	–
N=c1ccccn1Cc1ccccc1	inactive	–
COc1ccc(-c2nn(CCC#N)cc2C(=O)O)cc1	inactive	–
CC1=CC(=Cc2sc3ccccc3[n+]2C)C=C(C)O1	–	50.1 µM (active)
Cc1nn(-c2ccccc2)c(C)c1NC(=O)COC(=O)Cc1ccccc1	inactive	–
CCCC[N+]1(C)C2CC(OC(=O)C(CO)c3ccccc3)CC1C1OC12 (stereo not given)	inactive	–
CC(C)c1c(CN(C)C(C)Cc2ccccc2)n(C)n(-c2ccccc2)c1=O (stereo not given)	inactive	–
OCC#CC[N+]1(CC#Cc2ccccc2)CCCC1	inactive	–
c1cc2c(cc1[C@H]1OC[C@H]3[C@@H]1CO[C@@H]3c1ccc3c(c1)OCO3)OCO2	inactive	–
CCC(=O)CC(c1ccc([N+](=O)[O-])cc1)c1c(O)c2ccccc2oc1=O (stereo not given)	inactive	–
COc1c(O)ccc2c1-c1c3c(cc4c1C(C2)N(C)CC4)OCO3 (stereo not given)	–	39.8 µM (active)
CC(C)(O)c1[se]c2ccccc2c1I	inactive	–
CCCCCCCCCCCCn1ccc(=N)cc1	inactive	–
CC(=O)c1c(O)c(C)c(O)c(Cc2c(O)c3c(c(C(=O)/C=C/c4ccccc4)c2O)OC(C)(C)C=C3)c1O	–	14.1 µM (active) and 2.12 µM (active)
CCCCCn1c(=O)c(C(=O)NCc2ccccn2)c(O)c2ccccc21	inactive	–
O=C1/C(=C\c2ccc3c(c2)OCO3)N2CCC1CC2	inactive	–
CC(=O)Nc1ccccc1C(=O)OCC(=O)c1cccc2ccccc12	2.62% [at 59 µM] (inactive)	–
Cc1cc(-c2n[nH]c(=S)n2-c2ccc(C)c(C)c2)no1	–	2.51 µM (active)
CC[C@H]1CN2CCc3cc(OC)c(OC)cc3[C@@H]2C[C@@H]1C[C@H]1NCCc2cc(OC)c(OC)cc21	inactive	–
CCOC(=O)C1SC2(C(F)(F)C(F)F)CC1(O)c1c(c(OC)c3occc3c1OC)O2 (stereo not given)	inactive	–
C=Cn1ccnc1P(=S)(c1cc(N(CC)CC)ns1)c1nccn1C=C	inactive	–
Cc1ccnc(-n2c(C)cc(/C=C3\C(=O)NC(=S)N(C)C3=O)c2C)c1	–	6.31 µM (active)

SMILES	activity, negative = inhibition	Potency
c1ccc2sc(C3CCCNC3)nc2c1 (stereo not given)	–	44.7 µM (active)
O=S(=O)(Nc1ccc2[nH]ncc2c1)c1ccccc1Cl	–	22.4 µM (active)
COC(=O)COc1cc(C)cc2oc(=O)c3c(c12)CCCC3	inactive	–
COC(=O)C1=C(c2ccccc2OCc2ccccc2)C[C@@H]2CC[C@H]1N2C(=O)NCc1ccc(OC)cc1	-7.46% [at 2.33 µM] (inactive)	–
CCCCC(=O)N/N=C/c1c(O)n(CCC2=CCCCC2)c(=O)[nH]c1=O	inactive	–
CN[C@@H]1C[C@H]2O[C@@](C)([C@@H]1OC)n1c3ccccc3c3c4c(c5c6ccccc6n2c5c31)C(=O)NC4	inactive	–
CCN1CCN(c2ccc([N+](=O)[O-])cc2C#N)CC1	inactive	–
O=[N+]([O-])c1cnc2ccc3ccccc3c2c1	–	50.1 µM (active)
CCCCC/C=C\C/C=C\C/C=C\CCCCCCC(=O)NCCO	inactive	–
O=C(C1CCN(CC2CCCCC2)CC1)N1CCCC1	–	8.91 µM (active)
CN(C)C(=O)Oc1cc(OC(=O)N(C)C)cc(C(O)CNC(C)(C)C)c1 (stereo not given)	inactive	–
O=C(OCC1O[C@@H](OC(=O)c2cc(O)c(O)c(O)c2)[C@@H](OC(=O)c2cc(O)c(O)c(O)c2)[C@@H](OC(=O)c2cc(O)c(O)c(O)c2)[C@@H]1OC(=O)c1cc(O)c(O)c(O)c1)c1cc(O)c(O)c(O)c1 (stereo not given in full)	–	50.1 µM (active)
CCOP(=S)(OCC)C(O)CCCCCn1c(=O)c(F)cn(C2CCCO2)c1=O (stereo not given)	6.51% [at 0.501 µM] (inactive)	–
Cc1ccsc1C(=O)C1CCCN(Cc2ccc(O)cc2)C1 (stereo not given)	inactive	–
CC[C@]1(C)CC(=O)NC1=O	-2.16% [at 12.7 µM] (inactive)	–
CCN(CC)CCOC(=O)c1cc2cc(COC)ccc2o1	–	17.8 µM (active)
COc1ccc(C2N3CC(C)(C)CN23)cc1 (stereo not given)	12% [at 59 µM] (inactive)	–
CCOc1ccc(CN(CCCl)CCCl)cc1C(=O)OC	16.9% [at 0.501 µM] (inactive)	–
CN(C)c1ccc(NC(=O)CN2C3CCCC2CC(NC(=O)c2ccccc2)C3)cc1 (stereo not given)	–	50.1 µM (active)
CC(=O)N(C1=NCCCS1)c1ccccc1F	inactive	–
Cc1ccc2c(c1)C1CN(C)CCC1N2C(=O)Cn1nnc(-c2ccccc2F)n1 (stereo not given)	inactive	–
COc1ccc(C2NCc3ccc4c(c3-n3cccc32)OCO4)cc1OC (stereo not given)	0.908% [at 12.7 µM] (inactive)	–
CCC(=NCCc1ccccc1)c1c(O)n(C2CCCCC2)c(=O)[nH]c1=O	inactive	–
Cc1nnc(NC(=O)c2cccn(Cc3cccc(F)c3)c2=O)s1	inactive	–

SMILES	activity, negative = inhibition	Potency
O=C(CN1CCCCC1)Nc1ccc(Br)cc1C(=O)c1ccccc1Cl	inactive	–
COC(=O)C1=C(c2ccc(C(C)=O)cc2)C[C@@H]2CC[C@H]1N2C(=O)NCCNC(C)=O	23.2% [at 2.33 µM] (inactive)	–
COC1=C[C@@H]2[C@@H]3Cc4ccc(OC)c(O)c4[C@]2(CCN3C)CC1=O	23.7% [at 59 µM] (inactive)	–
C=CCN1CCC2(C)c3cc(O)ccc3CC1[C@@H]2C (stereo not given in full)	inactive	–
CC(=O)N1CN2CN(C(C)=O)CC(C(=O)c3ccc(Br)cc3)(C2)C1	inactive	–
CC(=O)NC(=O)NC(C)Cc1ccccc1 (stereo not given)	inactive	–
COC(=O)C1=C(c2c(C)noc2C)C[C@@H]2CC[C@H]1N2C(=O)NCc1ccc2c(c1)OCO2	-4.27% [at 0.501 µM] (inactive)	–
CCc1nnc(NS(=O)(=O)c2ccc(N=Cc3c(O)n(-c4ccccc4)c(=O)[nH]c3=O)cc2)s1	inactive	–
COc1cccc(-c2nc3ccc(N4CCN(C)CC4)cc3[nH]2)c1	–	44.7 µM (active)
CN1CCc2nc(SC(C(=O)O)c3ccccc3)c(C#N)c(-c3cccs3)c2C1 (stereo not given)	–	31.6 µM (active)
CCOC(=O)c1ncn2c1[C@@H]1CCCN1C(=O)c1cc(OC)ccc1-2	inactive	–
Cc1cc(/C=C2/C(=O)NC(=O)N(Cc3ccco3)C2=O)c(C)n1-c1ccc(C(=O)O)cc1	–	35.5 µM (active)
Cc1ccc(C)c(NC2=NCCCS2)c1	inactive	–
Cc1ccc(Cn2nnnc2CN2CCC(n3nnc4ccccc43)CC2)cc1	–	50.1 µM (active)
CN(C)C(=O)Oc1ccc2c(c1)O/C(=C\c1ccccc1)C2=O	inactive	–
COc1ccc(Br)cc1CNCCc1cccc(Cl)c1	–	20 µM (active)
Cc1ccc(P(=S)(c2ccc(C)o2)N2CCOCC2)o1	-35.9% [at 12.7 µM] (inactive)	–
COc1ccccc1N1CCN(C(CNC(=O)Oc2ccccc2)c2cccnc2)CC1 (stereo not given)	inactive	–
O=c1c2ccccc2nc(-c2ccc(Cl)cc2Cl)n1-c1ccncc1	inactive	–
COC(=O)C1=C(c2ccc3ccccc3c2)C[C@@H]2CC[C@H]1N2C(=O)NCCO	26.7% [at 2.33 µM] (inactive)	–
COC(=O)C1=C(c2ccc(F)cc2OCc2ccccc2)C[C@@H]2CC[C@H]1N2C(=O)NCc1ccc2[nH]ccc2c1	4.96% [at 0.501 µM] (inactive)	–
CCN(CC)P(=O)(Oc1cccc(C)c1)N(CC)CC	inactive	–
O=C(c1cc2nc(-c3ccccc3)cc(-c3ccccc3)n2n1)N1CCC2(CC1)OCCO2	17.4% [at 12.7 µM] (inactive)	–
